Bioassay records from PubChem BioAssay.
Hits are enriched below; roughly 1.2% of the tested compounds scored in any of these assays.
PrPC surface inh – reduces human prion protein on the cell surface; 370,000 compounds, 0.43% hits; AID 720596; cell surface PrPC, TR-FRET read-out; inhibition, % at 13.8 µM; P04156; in the data active = inhibition above about 24%; also: 0% = median of the test wells and 100% = reference compound wells
SARS 3CLpro inh – SARS-CoV 3CLpro protease inhibition | AID 1706 | 290,000 compounds, 0.14% hits | P0C6X7 | recombinant SARS-CoV 3CLpro, quenched FRET peptide cleavage | inhibition, % at 6 µM; in the data active = inhibition above about 12%
SSB-PriA inh – blocks PriA binding to SSB C-terminal tail; AlphaScreen SSBct-PriA binding, biotinylated peptide; inhibition, % at 33 µM; 430,000 compounds, 0.6% hits; in the data active = inhibition mostly above about 37%, no sharp cut-off; inactive = mostly below about 20%;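 also: plate controls were negative control peptide for no effect and reference peptide for full effect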
BJeLR viability – BJeLR cell viability loss | BJeLR (HRASV12) viability, CellTiter-Glo ATP luminescence, 48 h | inhibition, % (test concentration not listed) | 300,000 compounds, 0.17% hits | AID 1554; in the data active = inhibition above about 50%
PrP 5UTR inh – inhibition of PrP 5' UTR reporter expression; cell-based PrP 5' UTR mRNA reporter, plate reader; 340,000 compounds, 0.35% hits; inhibition, % (no concentration beside the values); in the data active = inhibition above about 52%; also: 0 = median of the neutral control wells
* = called active by the depositor; ! = not active in a repeat.

Screening Cn1cccc1C(O)CCNC(=O)C(=O)NC1CC1 (stereo not given) returned SSB-PriA inh -8.
Screening c1ccc2c(c1)ccc1cccnc12 returned SSB-PriA inh 29.
Screening COc1ccc(/C=C/c2cc(C(=O)O)c3ccccc3n2)cc1 returned PrPC surface inh -39, SARS 3CLpro inh -5, SSB-PriA inh -5, BJeLR viability 27 and PrP 5UTR inh 71*.
For COc1ccc(CNC(=O)c2c(O)c3cc(OC)c(OC)cc3[nH]c2=O)cc1OC the results were PrPC surface inh -6, SARS 3CLpro inh 6, SSB-PriA inh -18, BJeLR viability -2 and PrP 5UTR inh -12.
Cc1cc(C)nc(NC(=NS(=O)(=O)Cc2ccccc2)Nc2ccc(F)c(Cl)c2)n1 was read as SSB-PriA inh -1.
Screening CCc1ccc(/C=C2\SC(=S)N(CCC(=O)NCCCN3CCOCC3)C2=O)cc1 returned PrPC surface inh 10, SARS 3CLpro inh 2, SSB-PriA inh 3, BJeLR viability 103* and PrP 5UTR inh -16.
Oc1ccc(CNc2cccnc2)c2cccnc12 was read as PrPC surface inh 3.
For CCCC1Oc2ccccc2C(=O)N(CC(=O)c2ccc(F)cc2)C1=O (stereo not given) the results were SSB-PriA inh 54*.
`O=c1c(SCc2cccc([N+](=O)[O-])c2)nccn1-c1ccc(F)cc1` gave SSB-PriA inh 40*.
For Cc1cc(-c2nnc(NC(=O)COc3ccccc3F)o2)n(C)n1 the results were SSB-PriA inh 17.
Screening CC(=O)Nc1ccc(S(=O)(=O)Oc2cccc(C=NN=C3NC(=O)C(CC(=O)O)S3)c2)cc1 (stereo not given) returned SSB-PriA inh -4.
Nc1ncnc2c1ncn2C1O[C@H](CO)[C@@H](O)[C@@H]1O (stereo not given in full) was read as PrPC surface inh 7, SSB-PriA inh -9 and PrP 5UTR inh -5.
For CCn1c(C)c(C(C)=O)c(N2CCN(c3ccccc3)CC2)nc1=S the results were PrPC surface inh -9, SARS 3CLpro inh 3, SSB-PriA inh 3, BJeLR viability -11 and PrP 5UTR inh -21.
COc1ccc(CC(=O)N2CCN(c3cc(C(F)(F)F)ncn3)CC2)cc1Cl was read as SSB-PriA inh -2.
Screening Cc1[nH]c(=O)[nH]c(=O)c1CCc1nnc(SCC(=O)NCc2ccc3c(c2)OCO3)o1 returned SSB-PriA inh -8.
Cc1cc(C)cc(OCC(=O)N2N=C(C(F)(F)F)CC2(O)C(C)(C)C)c1 (stereo not given) was read as PrPC surface inh 3, SARS 3CLpro inh 5, SSB-PriA inh 49*, BJeLR viability -4 and PrP 5UTR inh -19.
`CCCCCCCN(C(=O)CCl)c1cccc(C)c1` gave PrPC surface inh 6, SARS 3CLpro inh 5, SSB-PriA inh -8, BJeLR viability 92* and PrP 5UTR inh -24.
`CCCCNC(=S)NCc1ccc2[nH]c(C)cc2c1` gave PrPC surface inh -6, SARS 3CLpro inh -2, SSB-PriA inh 50*!, BJeLR viability 1 and PrP 5UTR inh -2.
Cc1ccccc1OCC(O)CNC1CCC(NCC(O)COc2ccccc2C)CC1 (stereo not given) was read as PrPC surface inh -1, SARS 3CLpro inh 1, SSB-PriA inh 12, BJeLR viability 89* and PrP 5UTR inh 7.
Screening COc1cccc(NC(=O)Cn2cc(-c3nnc(C)o3)c3ccccc32)c1 returned SSB-PriA inh -8.
CCCCOc1ccc(Br)cc1/C(C)=N/NC1=NCCN1 was read as PrPC surface inh 17, SARS 3CLpro inh -5, BJeLR viability 52* and PrP 5UTR inh -40.
For COc1cccc(N2CCN(c3ncnc4c3cnn4-c3ccc(C)cc3C)CC2)c1 the results were PrPC surface inh 34*, SARS 3CLpro inh 1, SSB-PriA inh 7, BJeLR viability 47 and PrP 5UTR inh -13.
For CCN(CC)CCN(C(=O)c1ccc(C(=O)c2ccccc2)cc1)c1nc2cc3c(cc2s1)OCO3 the results were PrPC surface inh -8, SARS 3CLpro inh 3, SSB-PriA inh 41*, BJeLR viability -7 and PrP 5UTR inh -48.
For O=C(Nc1ccc(S(=O)(=O)Nc2cnc3ccccc3n2)cc1)c1ccc(F)cc1 the results were PrPC surface inh 6, SSB-PriA inh -5, BJeLR viability -11 and PrP 5UTR inh -16.
For CN(C)c1ccc(/C=C(\NC(=O)c2ccccc2)C(=O)NCCCn2ccnc2)cc1 the results were PrPC surface inh -8, SARS 3CLpro inh -1, SSB-PriA inh 39*, BJeLR viability -7 and PrP 5UTR inh -7.
Screening Cc1occc1C(=O)N/N=C/c1ccc(-c2ccccc2)cc1 returned PrPC surface inh 13, SARS 3CLpro inh -6, BJeLR viability 62* and PrP 5UTR inh -57.
CCOc1ccc2ccccc2c1C(=O)NCC1CCN(Cc2ccsc2)CC1 was read as SSB-PriA inh -10.
